{"source": "PubChem BioAssay (NCI)", "note": "About 83,000 compounds went through this panel and 20% of them were active in at least one assay; those are over-represented in the sample as a whole.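 48-hour exposure, single concentration, 96-well plates; percent growth endpoint where 0 means no net growth. Active: below 10.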 A number with no mark means an inactive call. Active and inactive are the calls of the source."}
{"tested_on": "SK-MEL-2 melanoma", "assay": "NCI-60 one-dose screen, 48 h (100 = growth as untreated, 0 = no growth, -100 = all killed)", "conditions": "10 µM unless noted"}
{"smiles": "CCc1cc2c(cc1Cl)nc1c(=O)[nH]c(=O)nc-1n2CCOCC(C)(C)C", "growth": "96.6%"}
{"smiles": "Cc1cc(=O)[nH]c(O)c1C#N", "growth": "116%"}
{"smiles": "CC1(C)CC[C@]23CC[C@]4(C)[C@H](CC[C@@H]5[C@@]6(C)CC[C@H](NCO)C(C)(C)[C@@H]6CC[C@]54C)[C@H]2[C@H]1OC3", "growth": "97.2%"}
{"smiles": "CC(C)[C@H]1c2[nH]c3ccccc3c2C[C@H]2C(=O)N(CCCCCCC(=O)NO)CC(=O)N12", "growth": "86.8%"}
{"smiles": "Cn1cc(-c2nc(N)nnc2-c2c[nH]c3ccc(Br)cc23)c2cc(F)ccc21", "growth": "113%"}
{"smiles": "CCCCCCCCCCCC(=O)NC(C)(C)C(=O)N1CCCC1C(=O)NC(C)(C)C(=O)NC(C)(C)C(=O)N1CCCC1C(=O)NC(C)(C)C(=O)NC(C)(C)C(=O)N1CCCC1C(=O)NC(C)C(=O)NCCC(=O)NC(C)C(=O)NC(C)(C)C(=O)NC(C)(C)C(=O)NC(C)(C)C(=O)NCCC(=O)NC(C)(C)C(=O)NC(C)(C)C(=O)NC(C)(C)C(=O)NC(C)C(=O)NCCC(=O)O", "note": "(stereo unspecified)", "growth": "-96.2% (active)"}
{"smiles": "CN1CCN(c2ccc(Nc3nc(NCCNC(=O)c4ccccc4)c4sccc4n3)cc2)CC1", "growth": "96.6%"}
{"smiles": "Cc1[nH]c(C(=O)Nc2ccccc2OCc2cccc(C(=O)NCCN)c2)cc1Cl", "growth": "92.8%"}
{"smiles": "CCCc1[nH]c(-c2cc(N)ccc2Cl)c2c1C(=O)CCCC2", "growth": "95.5%"}
{"smiles": "O=C(Nc1ccc(N=Cc2c(O)[nH]c3ccccc23)cc1)Nc1ccc(S(=O)(=O)Nc2ncccn2)cc1", "growth": "111%"}
{"smiles": "CC1=Cc2ccccc2OC12C=Cc1ccccc1O2", "note": "(stereo unspecified)", "growth": "115%"}
{"smiles": "NS(=O)(=O)c1ccc(CCn2c(-c3ccc(C(=O)O)cc3)nc(-c3ccccc3)c2-c2ccccc2)cc1", "growth": "104%"}
{"smiles": "COc1ccc(/C=N\\NC(=O)c2cnn(CC(O)c3ccccc3)c2N)cc1OCc1ccc(Cl)cc1", "note": "(stereo unspecified)", "growth": "92.9%"}
{"smiles": "CNc1sc(S(=O)(=O)NC)nc1S(=O)(=O)c1ccc(C)cc1", "growth": "103%"}
{"smiles": "C=C(C)[C@@H]1CC[C@]2(C(=O)N3CCN(C)CC3)CC[C@]3(C)[C@H](CC[C@@H]4[C@@]5(C)CC[C@H](OP(=O)(OCC)OCC)C(C)(C)[C@@H]5CC[C@]43C)[C@@H]12", "growth": "106%"}
{"smiles": "NS(=O)(=O)c1ccc(Nc2nc(Nc3ccccc3)nc(N3N=C(c4ccc(Cl)cc4)CC3c3ccc(Cl)cc3)n2)cc1", "note": "(stereo unspecified)", "growth": "65.6%"}
{"smiles": "COc1cc(C(C)=C(c2ccc(OCCN(C)C)cc2)c2ccc(OCCN(C)C)cc2)ccc1F", "growth": "109%"}
{"smiles": "CN1CCN(c2ccc(Nc3nc(NCCCNS(=O)(=O)c4ccc(F)cc4)c4sccc4n3)cc2)CC1", "growth": "107%"}
{"smiles": "CCOC(=O)c1c(NC(=O)c2ccc(C(F)(F)F)cc2)sc2c(CN3CCN(C)CC3)c(O)ccc12", "growth": "44.8%"}
{"smiles": "CC(O)c1cccc(/C(N)=N/C(N)=N/c2nc3ccccc3s2)c1", "note": "(stereo unspecified)", "growth": "107%"}
{"smiles": "C#Cc1cc(C(=O)Nc2ccc(CNCCN3CCOCC3)c(C(F)(F)F)c2)ccc1C", "growth": "104%"}
{"smiles": "COc1ccc(/C=N/NC(=O)CSc2nc(-c3cnccn3)cc(-c3cccs3)c2C#N)cc1", "growth": "89%"}
{"smiles": "Cn1cc(-c2nnc(N)nc2-c2c[nH]c3ccc(Br)cc23)c2cc(Br)ccc21", "growth": "110%"}
{"smiles": "COc1ccc2[nH]cc(-c3nc(N)nnc3-c3cn(C)c4ccc(Br)cc34)c2c1", "growth": "9.85% (active)"}
{"smiles": "C#CCN(C)CCCOc1ccc(NCc2ccc(C(=O)NO)cc2)cc1Cl", "growth": "15%"}
{"smiles": "CCN(CC)c1ccc(/C=N/NC(=O)c2ccc(NS(C)(=O)=O)cc2)c(O)c1", "growth": "40.7%"}
{"smiles": "O=C(CCCCCCN1CC(=O)N2[C@@H](c3ccc(Cl)s3)c3[nH]c4ccccc4c3C[C@H]2C1=O)NO", "growth": "59.9%"}
{"smiles": "CC1(C)CC[C@]23CC[C@]4(C)[C@H](CC[C@@H]5[C@@]6(C)CC[C@H](N)C(C)(C)[C@@H]6CC[C@]54C)[C@H]2[C@H]1OC3", "growth": "108%"}
{"smiles": "Cc1ccc(S(=O)(=O)NCCCNc2nc(Nc3ccc(N4CCN(C)CC4)cc3)nc3ccsc23)cc1", "growth": "92.9%"}
{"smiles": "N#Cc1nc(-c2ccccc2)oc1N1CCC(C2(C(F)(F)F)N=N2)CC1", "growth": "97.8%"}
{"smiles": "O=C(CCCCCCN1CC(=O)N2[C@@H](c3cccs3)c3[nH]c4ccccc4c3C[C@H]2C1=O)NO", "growth": "77.8%"}
